In the supplement of paper PMC10849652:
The full data set covers some 8,800 targets. This sample favours those with a hit. About 0.5% of all pairs of compound and target were hits.

Assays:
Test in all cases: log2 fold change, soluble protein after heating vs DMSO (PISA); higher = thermal stabilisation; K562 lysate, 10 uM; active = over 0.2 and 3.5 SD of the protein, either way, in both replicates (recomputed)
[1] = compound: CN1CC[C@H](c2c(O)cc(O)c3c(=O)cc(-c4ccccc4Cl)oc23)[C@H](O)C1 [alvocidib]
Procedure, shortened: (§1)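 K562 pellets were dounce-homogenised in PBS pH 7.4 with 1 mM MgCl2, and the crude extract at 1 mg/mL protein was treated with 10 μM compound for 30 min. Aliquots were heated for 3 min across 48°C-58°C, pooled, and brought to 0.5% NP-40 at 4°C; soluble protein was the supernatant after 21,000xg for 90 min. Soluble protein was quantified by TMTpro 16plex LC-MS/MS with channel sums equalised, and reported as log2 fold change in thermal stability against DMSO controls, with values from duplicates.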

[2] = compound: CN1CCc2c(c3ccccc3n2Cc2ccc(C(=O)NO)cc2)C1 [Tubastatin A]
Procedure, shortened: as §1

[3] = compound: CNC(=O)C1=CC=CC=C1NC2=NC(=NC=C2Cl)NC3=C(C=C(C=C3)N4CCOCC4)OC
Procedure, shortened: as §1

[4] = compound: CNC(=O)c1ccc(Nc2ncc(C(F)(F)F)c(NCc3nccnc3N(C)S(C)(=O)=O)n2)cc1 [defactinib]
Procedure, shortened: as §1

[5] = compound: CNc1nc(-c2ccc3c(N)n[nH]c3c2)cc(N2C[C@@H](C(=O)NC3CCCCC3)CC[C@H]2C)n1
Procedure, shortened: as §1

[6] = compound: COC(=O)N[C@@H](C)CNc1nccc(-c2cn(C(C)C)nc2-c2cc(Cl)cc(NS(C)(=O)=O)c2F)n1 [encorafenib]
Procedure, shortened: as §1

[7] = compound: COC(=O)[C@H](CCSC)NC(=O)C1=C(C=C(C=C1)NC[C@H](CS)N)C2=CC=CC=C2
Procedure, shortened: as §1

[8] = compound: COc1cc(Nc2ncc3c(n2)-c2ccc(Cl)cc2C(c2c(F)cccc2OC)=NC3)ccc1C(=O)O [alisertib]
Procedure, shortened: as §1

[9] = compound: COc1cc2nc(-c3cc(F)ccc3O)nc(N[C@@H]3CNC[C@H]3C(C)(C)O)c2cc1OC
Procedure, shortened: as §1

[10] = compound: COc1cc2ncnc(Nc3ccc(F)c(Cl)c3)c2cc1OCCCN1CCOCC1 [gefitinib]
Procedure, shortened: as §1

Measured: log2 fold change

C15orf41 (UniProt Q9Y2V0)
inactive: [1] -0.002 | [2] -0.036 | [3] 0.039 | [4] -0.13 | [5] 0.002 | [6] 0.126 | [7] -0.043 | [8] 0.023 | [9] 0.09 | [10] 0.006

CANX isoform 2 (UniProt P27824)
UniProt P27824, sequence (P27824 whole entry, looked up): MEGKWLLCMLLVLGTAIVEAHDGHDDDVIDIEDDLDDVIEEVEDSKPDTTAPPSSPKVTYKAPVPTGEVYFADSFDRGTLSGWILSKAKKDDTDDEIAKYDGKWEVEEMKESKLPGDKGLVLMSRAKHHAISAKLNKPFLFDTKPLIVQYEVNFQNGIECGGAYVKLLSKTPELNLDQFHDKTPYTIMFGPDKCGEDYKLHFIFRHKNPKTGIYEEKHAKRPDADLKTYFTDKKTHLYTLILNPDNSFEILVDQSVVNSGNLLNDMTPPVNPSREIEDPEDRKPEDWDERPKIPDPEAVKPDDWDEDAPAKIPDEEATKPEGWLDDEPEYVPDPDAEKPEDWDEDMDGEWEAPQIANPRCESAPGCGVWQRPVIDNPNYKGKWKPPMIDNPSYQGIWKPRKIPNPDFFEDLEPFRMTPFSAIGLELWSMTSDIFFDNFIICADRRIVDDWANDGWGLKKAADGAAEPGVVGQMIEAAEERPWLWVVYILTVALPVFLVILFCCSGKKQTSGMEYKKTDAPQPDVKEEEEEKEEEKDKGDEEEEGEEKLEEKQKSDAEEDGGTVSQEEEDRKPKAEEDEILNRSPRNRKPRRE
inactive: [1] -0.024 | [2] 0.05 | [3] -0.006 | [4] 0.002 | [5] -0.003 | [6] 0.027 | [7] -0.015 | [8] -0.008 | [9] 0.023 | [10] 0.008

CELF2 isoform 3 (UniProt O95319)
inactive: [1] 0.067 | [2] -0.025 | [3] 0.019 | [4] 0.018 | [5] -0.02 | [6] 0.108 | [7] -0.031 | [8] 0.037 | [9] -0.079 | [10] -0.061

CDK5 (UniProt Q00535)
active: [1] 1.07 | [4] 0.654
inactive: [2] -0.058 | [3] 0.211 | [5] -0.032 | [6] 0.024 | [7] -0.1 | [8] -0.032 | [9] 0.03 | [10] -0.027

CDKN2AIP (UniProt Q9NXV6)
UniProt Q9NXV6, sequence (Q9NXV6 whole entry, looked up): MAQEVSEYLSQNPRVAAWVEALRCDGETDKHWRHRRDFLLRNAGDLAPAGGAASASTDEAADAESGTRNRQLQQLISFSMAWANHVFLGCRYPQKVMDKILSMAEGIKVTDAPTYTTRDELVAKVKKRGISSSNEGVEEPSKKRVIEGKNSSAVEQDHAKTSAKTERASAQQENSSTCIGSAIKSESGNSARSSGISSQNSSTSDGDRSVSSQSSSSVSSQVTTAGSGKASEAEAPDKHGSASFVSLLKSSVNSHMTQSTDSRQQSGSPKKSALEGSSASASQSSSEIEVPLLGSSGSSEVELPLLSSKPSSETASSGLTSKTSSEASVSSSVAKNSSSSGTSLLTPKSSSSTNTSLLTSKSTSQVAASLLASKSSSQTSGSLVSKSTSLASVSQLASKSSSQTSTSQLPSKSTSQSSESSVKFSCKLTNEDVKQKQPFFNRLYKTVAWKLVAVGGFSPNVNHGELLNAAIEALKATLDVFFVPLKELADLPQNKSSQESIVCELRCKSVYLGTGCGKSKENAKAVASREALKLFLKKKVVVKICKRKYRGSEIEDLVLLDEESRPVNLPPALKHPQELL
inactive: [1] -0.008 | [2] -0.066 | [3] -0.016 | [4] -0.011 | [5] 0.054 | [6] 0.023 | [8] 0.021 | [9] -0.003 | [10] -0.073
active: [7] 0.236

CDC42EP4 (UniProt Q9H3Q1)
inactive: [1] -0.086 | [2] -0.013 | [3] 0.041 | [4] 0.033 | [5] 0.113 | [6] 0.079 | [7] -0.054 | [8] -0.085 | [9] -0.017 | [10] 0.006

CHAC2 (UniProt Q8WUX2)
UniProt Q8WUX2, sequence (Q8WUX2 whole entry, looked up): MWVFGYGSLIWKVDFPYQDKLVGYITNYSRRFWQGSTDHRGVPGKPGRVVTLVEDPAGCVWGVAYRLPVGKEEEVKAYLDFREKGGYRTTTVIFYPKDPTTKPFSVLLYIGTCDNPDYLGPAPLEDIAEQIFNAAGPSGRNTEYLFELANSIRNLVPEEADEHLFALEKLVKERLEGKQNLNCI
inactive: [1] 0.223 | [2] 0.019 | [3] 0.092 | [4] 0.028 | [5] 0.019 | [6] 0.06 | [7] 0.003 | [8] -0.039 | [9] -0.007 | [10] 0

ATG4A (UniProt Q8WYN0)
inactive: [1] 0 | [2] -0.104 | [3] 0.042 | [4] 0.036 | [5] 0.01 | [6] 0.037 | [7] -0.087 | [8] -0.016 | [9] -0.001 | [10] 0.052

C12orf45 (UniProt Q8N5I9)
inactive: [1] -0.13 | [2] 0.007 | [3] 0.004 | [4] -0.042 | [5] 0.036 | [6] 0.05 | [7] -0.06 | [8] 0.016 | [9] 0.01 | [10] 0.011

CENPQ (UniProt Q7L2Z9)
inactive: [1] -0.122 | [2] -0.016 | [3] 0.032 | [4] -0.085 | [5] 0.055 | [6] 0.169 | [7] 0.025 | [8] 0 | [9] -0.068 | [10] 0.091

BRD4 (UniProt O60885)
inactive: [1] -0.003 | [2] -0.001 | [3] 0.02 | [4] -0.05 | [5] 0.036 | [6] 0 | [7] 0.03 | [8] 0.038 | [9] -0.03 | [10] 0.034

C1orf112 (UniProt Q9NSG2)
inactive: [1] -0.247 | [2] -0.181 | [3] 0.077 | [4] 0.038 | [5] -0.082 | [6] 0.037 | [7] 0.096 | [8] -0.032 | [9] -0.046 | [10] -0.004

ATP6V0A2 (UniProt Q9Y487)
inactive: [1] -0.129 | [2] 0.091 | [3] 0.022 | [4] 0.008 | [5] 0.001 | [6] 0.03 | [7] -0.027 | [8] 0.015 | [9] 0.048 | [10] 0.036

BUB1B isoform 3 (UniProt O60566)
inactive: [1] -0.032 | [2] -0.122 | [3] 0.018 | [4] -0.012 | [5] 0.018 | [6] 0.033 | [7] 0.018 | [8] 0.002 | [9] 0.011 | [10] -0.005

BCKDHB (UniProt P21953)
UniProt P21953, sequence (P21953 whole entry, looked up): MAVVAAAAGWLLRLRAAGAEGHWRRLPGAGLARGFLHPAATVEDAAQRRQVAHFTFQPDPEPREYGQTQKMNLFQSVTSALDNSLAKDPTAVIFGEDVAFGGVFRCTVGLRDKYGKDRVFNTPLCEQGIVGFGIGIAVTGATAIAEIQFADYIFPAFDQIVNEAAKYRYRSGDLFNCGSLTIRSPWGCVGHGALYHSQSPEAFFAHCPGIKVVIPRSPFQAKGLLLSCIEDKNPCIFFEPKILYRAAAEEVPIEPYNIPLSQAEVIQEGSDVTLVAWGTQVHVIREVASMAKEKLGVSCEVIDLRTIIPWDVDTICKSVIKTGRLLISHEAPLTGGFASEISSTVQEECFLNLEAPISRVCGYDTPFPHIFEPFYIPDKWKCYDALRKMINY
inactive: [1] 0.062 | [2] 0.011 | [3] 0.008 | [4] -0.008 | [5] -0.031 | [6] -0.074 | [7] 0.107 | [8] -0.019 | [9] -0.015 | [10] -0.024

CCAR2 (UniProt Q8N163)
inactive: [1] -0.052 | [2] -0.096 | [3] 0.001 | [4] 0.018 | [5] -0.02 | [6] 0.014 | [7] 0.011 | [8] 0.014 | [9] 0 | [10] 0.003

CDK1 (UniProt P06493)
UniProt P06493, sequence (P06493 whole entry, looked up): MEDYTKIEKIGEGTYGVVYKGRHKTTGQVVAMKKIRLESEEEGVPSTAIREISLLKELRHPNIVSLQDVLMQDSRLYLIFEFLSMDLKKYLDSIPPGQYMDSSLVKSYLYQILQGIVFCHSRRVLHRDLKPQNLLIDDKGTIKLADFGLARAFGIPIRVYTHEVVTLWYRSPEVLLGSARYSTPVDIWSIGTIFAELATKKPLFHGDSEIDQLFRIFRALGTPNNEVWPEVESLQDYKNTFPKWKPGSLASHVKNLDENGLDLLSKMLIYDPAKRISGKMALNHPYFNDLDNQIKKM
inactive: [1] 0.036 | [2] -0.032 | [3] -0.017 | [4] -0.035 | [5] -0.021 | [6] 0.011 | [7] 0.036 | [8] 0.002 | [10] -0.03
active: [9] 0.328

ATG7 (UniProt O95352)
UniProt O95352, sequence (O95352 whole entry, looked up): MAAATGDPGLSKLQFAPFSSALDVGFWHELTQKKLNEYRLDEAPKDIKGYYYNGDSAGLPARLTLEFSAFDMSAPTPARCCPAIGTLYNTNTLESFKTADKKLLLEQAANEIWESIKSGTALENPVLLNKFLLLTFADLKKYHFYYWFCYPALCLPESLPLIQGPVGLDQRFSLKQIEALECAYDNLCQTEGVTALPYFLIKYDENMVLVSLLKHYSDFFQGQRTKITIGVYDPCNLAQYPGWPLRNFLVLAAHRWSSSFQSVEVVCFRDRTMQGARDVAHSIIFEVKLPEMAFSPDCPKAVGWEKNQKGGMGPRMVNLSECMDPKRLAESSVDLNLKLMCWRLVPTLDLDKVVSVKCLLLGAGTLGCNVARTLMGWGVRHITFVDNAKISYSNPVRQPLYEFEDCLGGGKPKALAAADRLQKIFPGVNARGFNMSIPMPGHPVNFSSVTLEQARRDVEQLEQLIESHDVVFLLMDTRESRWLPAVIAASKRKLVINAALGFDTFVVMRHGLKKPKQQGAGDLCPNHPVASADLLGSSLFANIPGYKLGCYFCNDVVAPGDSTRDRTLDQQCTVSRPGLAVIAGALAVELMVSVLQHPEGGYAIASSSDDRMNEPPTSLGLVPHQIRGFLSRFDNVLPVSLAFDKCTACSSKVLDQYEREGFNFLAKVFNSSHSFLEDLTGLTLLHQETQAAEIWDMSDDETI
inactive: [1] 0.01 | [2] -0.075 | [3] 0.001 | [4] 0.012 | [5] -0.04 | [6] 0.021 | [7] -0.031 | [8] 0.006 | [9] -0.008 | [10] 0.019

C3 (UniProt P01024)
inactive: [1] -0.027 | [2] 0.051 | [3] 0.041 | [4] 0.01 | [5] 0.008 | [6] 0 | [7] 0.054 | [8] -0.031 | [9] -0.005 | [10] 0.05

CCNYL1 (UniProt Q8N7R7)
UniProt Q8N7R7, sequence (Q8N7R7 whole entry, looked up): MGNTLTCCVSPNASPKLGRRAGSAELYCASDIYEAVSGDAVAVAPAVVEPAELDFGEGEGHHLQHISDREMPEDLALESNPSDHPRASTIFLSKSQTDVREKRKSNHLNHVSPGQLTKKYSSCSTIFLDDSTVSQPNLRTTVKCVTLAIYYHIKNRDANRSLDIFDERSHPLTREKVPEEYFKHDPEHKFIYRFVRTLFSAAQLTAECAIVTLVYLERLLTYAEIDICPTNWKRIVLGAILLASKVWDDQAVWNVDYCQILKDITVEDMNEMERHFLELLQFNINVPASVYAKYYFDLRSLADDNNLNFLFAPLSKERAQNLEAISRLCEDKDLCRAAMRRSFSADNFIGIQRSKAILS
inactive: [1] -0.074 | [2] -0.076 | [3] 0.061 | [4] 0.024 | [5] 0.055 | [6] 0.011 | [7] 0.032 | [8] -0.012 | [9] 0.032 | [10] 0.101

C1orf131 isoform 5 (UniProt Q8NDD1)
inactive: [1] -0.118 | [2] -0.036 | [3] 0.03 | [4] 0.013 | [5] 0.148 | [6] 0.127 | [7] 0.02 | [8] 0.148 | [9] -0.038 | [10] 0.111

C2CD5 isoform 3 (UniProt Q86YS7)
inactive: [1] -0.157 | [2] 0.006 | [3] -0.003 | [4] -0.002 | [5] 0.01 | [6] 0.054 | [7] -0.028 | [8] -0.016 | [9] 0.016 | [10] 0.054

BLM (UniProt P54132)
inactive: [1] 0.082 | [2] -0.07 | [3] 0.071 | [4] 0.031 | [5] 0.001 | [6] 0.043 | [7] 0.018 | [8] -0.025 | [9] -0.006 | [10] -0.054

AURKAIP1 (UniProt Q9NWT8)
inactive: [1] 0.026 | [2] 0.219 | [3] -0.02 | [4] 0.083 | [5] 0.072 | [6] 0.077 | [7] -0.057 | [8] 0.067 | [9] 0.098 | [10] -0.032

CHAF1A (UniProt Q13111)
UniProt Q13111, sequence (Q13111 whole entry, looked up): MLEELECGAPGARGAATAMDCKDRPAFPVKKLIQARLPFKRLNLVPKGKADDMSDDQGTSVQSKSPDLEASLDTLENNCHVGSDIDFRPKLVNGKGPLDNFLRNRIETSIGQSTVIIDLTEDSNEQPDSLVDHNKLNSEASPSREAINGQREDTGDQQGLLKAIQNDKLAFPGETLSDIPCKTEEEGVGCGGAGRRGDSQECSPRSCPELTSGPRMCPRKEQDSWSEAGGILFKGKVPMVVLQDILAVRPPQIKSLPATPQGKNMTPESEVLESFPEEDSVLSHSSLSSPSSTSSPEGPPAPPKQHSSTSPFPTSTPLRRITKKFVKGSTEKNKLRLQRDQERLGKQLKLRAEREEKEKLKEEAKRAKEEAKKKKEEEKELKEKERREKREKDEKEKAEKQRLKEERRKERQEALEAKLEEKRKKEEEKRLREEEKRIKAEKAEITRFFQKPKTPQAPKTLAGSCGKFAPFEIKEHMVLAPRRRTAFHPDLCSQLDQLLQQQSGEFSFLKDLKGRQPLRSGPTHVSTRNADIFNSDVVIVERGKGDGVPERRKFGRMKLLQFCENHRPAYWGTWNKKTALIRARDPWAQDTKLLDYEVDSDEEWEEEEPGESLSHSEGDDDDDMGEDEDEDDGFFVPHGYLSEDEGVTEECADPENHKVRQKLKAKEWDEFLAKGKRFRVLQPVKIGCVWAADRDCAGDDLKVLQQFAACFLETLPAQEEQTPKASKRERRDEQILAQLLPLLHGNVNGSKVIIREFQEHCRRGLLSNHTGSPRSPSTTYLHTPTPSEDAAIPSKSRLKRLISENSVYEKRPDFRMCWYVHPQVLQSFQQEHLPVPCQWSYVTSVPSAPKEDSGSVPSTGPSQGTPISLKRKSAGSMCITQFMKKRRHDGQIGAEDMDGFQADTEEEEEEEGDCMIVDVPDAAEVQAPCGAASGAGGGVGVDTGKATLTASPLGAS
inactive: [1] -0.003 | [2] -0.089 | [3] -0.019 | [4] 0.02 | [5] 0.038 | [6] 0.003 | [7] 0.063 | [8] -0.107 | [9] -0.01 | [10] -0.065

CDC123 (UniProt O75794)
UniProt O75794, sequence (O75794 whole entry, looked up): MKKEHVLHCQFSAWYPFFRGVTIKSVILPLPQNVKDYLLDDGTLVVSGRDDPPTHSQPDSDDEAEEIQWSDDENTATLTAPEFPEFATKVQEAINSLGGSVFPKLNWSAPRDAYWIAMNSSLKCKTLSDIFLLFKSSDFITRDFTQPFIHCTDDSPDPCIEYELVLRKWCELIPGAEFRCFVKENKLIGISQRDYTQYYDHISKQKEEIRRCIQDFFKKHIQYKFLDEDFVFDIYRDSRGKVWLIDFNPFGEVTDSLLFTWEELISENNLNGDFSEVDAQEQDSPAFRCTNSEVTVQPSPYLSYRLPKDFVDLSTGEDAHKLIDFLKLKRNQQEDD
inactive: [1] 0.019 | [2] -0.125 | [3] 0.009 | [4] 0.007 | [5] -0.03 | [6] 0.018 | [7] 0.136 | [8] -0.004 | [9] -0.023 | [10] -0.001

ATG4B (UniProt Q9Y4P1)
UniProt Q9Y4P1, sequence (Q9Y4P1 whole entry, looked up): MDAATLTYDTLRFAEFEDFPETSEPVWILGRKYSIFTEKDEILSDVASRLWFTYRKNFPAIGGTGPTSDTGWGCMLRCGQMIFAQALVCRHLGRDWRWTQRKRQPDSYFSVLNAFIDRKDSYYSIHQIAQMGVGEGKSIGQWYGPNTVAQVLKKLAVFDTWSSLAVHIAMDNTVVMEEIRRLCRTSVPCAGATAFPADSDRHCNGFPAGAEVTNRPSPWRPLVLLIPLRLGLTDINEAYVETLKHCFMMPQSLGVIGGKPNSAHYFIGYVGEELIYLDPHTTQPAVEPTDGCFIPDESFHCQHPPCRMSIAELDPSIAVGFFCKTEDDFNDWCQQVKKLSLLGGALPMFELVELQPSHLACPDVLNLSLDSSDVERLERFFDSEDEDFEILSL
inactive: [1] 0.052 | [2] -0.129 | [3] 0.025 | [4] 0 | [5] -0.025 | [6] 0 | [7] -0.018 | [8] 0.053 | [9] 0.02 | [10] -0.071

CDK5RAP2 (UniProt Q96SN8)
inactive: [1] 0.018 | [2] -0.15 | [3] 0.009 | [4] 0.037 | [5] -0.007 | [6] 0.045 | [7] 0.012 | [8] -0.007 | [9] -0.144 | [10] -0.021

ATAD3B (UniProt Q5T9A4)
inactive: [1] 0.124 | [2] 0.047 | [3] -0.029 | [4] 0.046 | [5] 0.039 | [6] 0.016 | [7] -0.128 | [8] 0.006 | [9] -0.008 | [10] -0.001
